Results on 6 compounds are retold here after PubChem BioAssay.

“And” between values parts separate entries of the source, which are not always exact repeats. Identical values can stand only once. The source made the active and inactive calls.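 How the source made its calls, unless noted: active means compounds that lower survival of DLD-1 colon cancer cells in the luminescence readout, no cutoff given; inactive means the rest.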

Assay [1] can be described thus: compounds altering viability of human ES cells (AID 493140; call rule not given here;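 further: cells exposed to compounds for four days before counting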). As to conditions: human embryonic stem cell survival screen; stronger effect = higher value.
The nature of assay [2]: stimulators of insulin release from INS-1E, primary screen, cell-based, 5 mM glucose, NPC library (AID 1117329;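 active means compound raises insulin release from rat beta cells at 5 mM glucose, no numeric limit stated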). The following applies: rat INS-1E insulin secretion, at 10 µM, stronger effect = higher value.
The nature of assay [3]: growth inhibition of GSK3B-pretreated HCT116 cells – cell-based, CellTiter-Glo, 0.2 to 20 µM (AID 1117336;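 active means compounds lowering colon cancer cell viability after pretreatment blocking the GSK3B kinase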). As to conditions: HCT116 viability after GSK3B inhibitor, at 20 µM, stronger effect = higher value. In general terms: ATP-based viability assays read luminescence as a measure of living cells.
Assay [4] is described as follows: inhibition of endothelial tube formation, primary screen, imaging, VEGF stimulated, CD31 staining, tube area, NPC library (AID 1117340;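 active means compound that reduces growth-factor-driven endothelial tube area in a mixed cell culture, no cutoff stated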). The following applies: VEGF-stimulated ADSC/ECFC co-culture, at 10 µM, stronger effect = higher value.
Assay [5] in a line: GLP1 release stimulators, primary, NCI-H716, NPC library (AID 1117341;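 active means compound raises GLP1 secretion from the human gut endocrine cells, with no numeric limit stated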). As to conditions: NCI-H716 cells, at 10 µM, stronger effect = higher value.
Assay [6] can be described thus: HCT116 colon cancer cell growth inhibition, primary screen, CellTiter-Glo luminescence, NPC library (AID 1117342;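 active means compounds that lower survival of HCT116 colon cancer cells in the luminescence readout, no numeric limit stated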). The following applies: at 20 µM (top of the series).
The nature of assay [7]: reduced SW480 viability measured with CellTiter-Glo, NPC library, primary (AID 1117343;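 active means compounds that lower viability of the colon cancer cells in the luminescence readout, with no numeric limit stated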). As to conditions: CellTiter-Glo luminescence; at 20 µM (top of the series) unless noted.
The nature of assay [8]: NPC library primary testing for decreased DLD-1 cell viability via CellTiter-Glo (AID 1117346). As to conditions: DLD-1 viability, CellTiter-Glo luminescence; at 20 µM (top of the series).
Assay [9] deals with 6-phosphogluconate dehydrogenase, decarboxylating (Homo sapiens) (UniProt P52209). The assay can be described thus: inhibition of human phosphogluconate dehydrogenase – biochemical, recombinant enzyme, NADPH absorbance, primary screen (AID 1159550;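 active means at least 20% inhibition of 6-phosphogluconate dehydrogenase activity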). As to conditions: recombinant 6PGD, NADPH absorbance 341 nm; at 10 µM; stronger effect = higher value.
Chain of 6-phosphogluconate dehydrogenase, decarboxylating (Homo sapiens) (P52209 whole entry, looked up): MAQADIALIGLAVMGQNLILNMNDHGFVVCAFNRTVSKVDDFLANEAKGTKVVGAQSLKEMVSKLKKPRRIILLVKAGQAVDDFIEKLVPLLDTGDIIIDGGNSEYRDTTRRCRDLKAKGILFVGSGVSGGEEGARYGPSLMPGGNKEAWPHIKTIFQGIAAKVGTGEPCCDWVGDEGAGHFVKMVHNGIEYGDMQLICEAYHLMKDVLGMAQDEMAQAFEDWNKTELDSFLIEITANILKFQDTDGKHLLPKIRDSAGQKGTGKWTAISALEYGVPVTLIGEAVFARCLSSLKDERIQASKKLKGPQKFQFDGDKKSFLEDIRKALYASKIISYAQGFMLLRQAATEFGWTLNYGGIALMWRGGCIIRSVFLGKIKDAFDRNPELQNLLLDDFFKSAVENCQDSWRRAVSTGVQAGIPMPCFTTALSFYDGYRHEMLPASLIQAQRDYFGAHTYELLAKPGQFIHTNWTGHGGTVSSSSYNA
Assay [10] can be described thus: modulation of C. elegans fzo-1 (AID 1259413; call rule not given here;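 further: fzo-1 mutant C. elegans worms in liquid wells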). The following applies: C. elegans fzo-1 modulator screen, mean read-out; stronger effect = higher value.
Assay [11] in a line: EMT-state selective cytotoxicity in co-culture – imaging, PC-3E GFP, TEM4-18 mCherry, primary screen (AID 1345086;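 active means compounds killing one labelled cell type while sparing the other, by normalised counts and ratio limits, not self-fluorescent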;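 on all read-outs here: cells exposed to compound for 72 h before imaging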;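 on red/green cell ratio (normalised): normalised mesenchymal count divided by normalised epithelial count so high means epithelial killing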). The following applies: PC-3E GFP / TEM4-18 mCherry co-culture, imaging cell counts, at 1 µM; for red/green cell ratio (normalised): actives lie on both sides, counts scaled to control wells, 1 = unselective.
Assay [12] can be described thus: MELAS cybrid and Rieske KO viability enhancers – cell-based, MELAS cybrids, Rieske KO mouse fibroblasts, CellTiter-Glo, primary screen (AID 1508586;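 active means mean z-score across replicates of 1.96 or higher in either the MELAS or the Rieske mutant cell line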;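 further: z relative to plate mean and SD of compound and empty wells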). The following applies: low glucose.
Assay [13] concerns the target NAD(+) hydrolase SARM1 (Homo sapiens) (UniProt Q6SZW1). The assay can be described thus: blocking NAD cleavage by SARM1 SAM-TIR – cell lysate, NAD-Glo luminescence (AID 1508614;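 active means compound whose remaining NAD level is above about 45 nM, limit read from the data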). The following applies: SAM-TIR HEK293T lysate NADase, at 1 µM, stronger effect = higher value.
Assay [14] has as its target Mitogen-activated protein kinase 7 (Homo sapiens) (UniProt Q13164). The assay can be described thus: Gal4-ERK5 driven luciferase induction – cell-based, HTS, primary screen (AID 1508626;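 active means luciferase signal above three times the same-plate solvent-only control wells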;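 further: luciferase driven by Gal4-ERK5 fusion binding five Gal4 sites before minimal TATA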). As to conditions: HeLa Gal4-ERK5 transactivation, 18 h, at 5 µM, stronger effect = higher value.
Assay [15] in a line: galactose survival enhancers in mitochondrial complex I cybrids – cell-based, galactose medium, ATP luminescence, primary screen (AID 1645843;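 active means z-score of at least 1.8 in each of two replicates, scored against plate mean and spread of sample wells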;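 further: positive z means more ATP and so rescue of galactose-driven cybrid death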). As to conditions: complex I mutant cybrid cells, 72 h, stronger effect = higher value.
The nature of assay [16]: Wnt pathway potentiators raising nuclear beta-catenin – imaging, WNT3A-conditioned medium, mouse C2C12, NPC library, primary screen (AID 1117326; in the data active means nuclear beta-catenin stimulation mostly above about 4.2%, no sharp cut-off; inactive means mostly below about 10%). As to conditions: stronger effect = higher value.
Assay [17] is described as follows: viability loss with induced miR-34 in A549 – imaging, A549 dox-inducible miR-34, nuclei and caspase counts, primary screen (AID 1347080;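 active means compounds whose cell count with miR-34 switched on is under 0.7 times the count with it off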). The following applies: A549 miR-34 inducible, Hoechst nuclei count, 48 h.
Setting [18] is: measured here: epithelial PC-3E GFP cell survival.
Setting [19] is: measured here: mesenchymal TEM4-18 mCherry cell survival.
Where [20] appears, read: stronger effect = lower value, cell number ratio, induced over uninduced.
[21] abbreviates: measured here: relative caspase fold change +Dox/-Dox.
Where [22] appears, read: measured here: total cells with miR-34 induction, stronger effect = lower value.
[23] abbreviates: measured here: total cells without miR-34 induction.

Chain of NAD(+) hydrolase SARM1 (Homo sapiens) (Q6SZW1 whole entry, looked up, the tested form may be a part): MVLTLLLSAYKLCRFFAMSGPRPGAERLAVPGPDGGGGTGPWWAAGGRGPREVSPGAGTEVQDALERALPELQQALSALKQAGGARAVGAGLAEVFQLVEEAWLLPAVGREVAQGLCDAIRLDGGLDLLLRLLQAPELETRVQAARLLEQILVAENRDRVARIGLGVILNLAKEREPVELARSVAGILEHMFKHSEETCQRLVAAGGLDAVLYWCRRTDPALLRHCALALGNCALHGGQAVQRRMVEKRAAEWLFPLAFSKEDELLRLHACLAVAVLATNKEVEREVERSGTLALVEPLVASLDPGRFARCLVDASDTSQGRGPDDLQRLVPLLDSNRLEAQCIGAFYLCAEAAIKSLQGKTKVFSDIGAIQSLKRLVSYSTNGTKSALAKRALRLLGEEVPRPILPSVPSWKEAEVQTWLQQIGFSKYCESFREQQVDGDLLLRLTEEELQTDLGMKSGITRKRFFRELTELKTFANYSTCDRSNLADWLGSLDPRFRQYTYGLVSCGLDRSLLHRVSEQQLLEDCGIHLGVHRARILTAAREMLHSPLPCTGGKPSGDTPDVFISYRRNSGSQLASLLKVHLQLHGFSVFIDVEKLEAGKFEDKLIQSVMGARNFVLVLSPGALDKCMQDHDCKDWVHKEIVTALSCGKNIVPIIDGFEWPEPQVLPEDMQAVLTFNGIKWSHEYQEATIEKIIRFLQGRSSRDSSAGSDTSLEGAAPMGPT
Chain of Mitogen-activated protein kinase 7 (Homo sapiens) (Q13164 whole entry, looked up, the tested form may be a part): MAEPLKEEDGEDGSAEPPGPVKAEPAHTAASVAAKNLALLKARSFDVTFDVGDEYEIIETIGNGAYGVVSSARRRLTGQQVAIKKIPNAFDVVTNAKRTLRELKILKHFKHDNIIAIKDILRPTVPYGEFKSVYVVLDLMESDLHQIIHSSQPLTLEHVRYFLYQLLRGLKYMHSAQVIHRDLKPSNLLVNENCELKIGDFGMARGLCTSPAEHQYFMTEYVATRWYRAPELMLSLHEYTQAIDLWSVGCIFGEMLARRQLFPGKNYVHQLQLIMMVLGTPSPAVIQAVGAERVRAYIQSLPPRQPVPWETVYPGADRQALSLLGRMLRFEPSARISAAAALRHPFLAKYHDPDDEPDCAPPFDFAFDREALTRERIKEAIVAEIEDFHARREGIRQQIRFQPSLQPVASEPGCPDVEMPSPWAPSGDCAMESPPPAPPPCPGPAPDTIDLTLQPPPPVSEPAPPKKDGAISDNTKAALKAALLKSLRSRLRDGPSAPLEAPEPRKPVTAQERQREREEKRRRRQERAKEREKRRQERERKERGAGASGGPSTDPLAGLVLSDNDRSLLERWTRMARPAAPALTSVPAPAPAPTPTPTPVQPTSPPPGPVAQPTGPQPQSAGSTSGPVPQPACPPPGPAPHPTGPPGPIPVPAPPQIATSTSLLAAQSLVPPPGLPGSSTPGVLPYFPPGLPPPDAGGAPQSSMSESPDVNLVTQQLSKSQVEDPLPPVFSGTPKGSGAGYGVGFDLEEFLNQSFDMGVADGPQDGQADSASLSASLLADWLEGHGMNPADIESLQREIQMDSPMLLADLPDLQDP

In general, inhibition refers to the relative decrease from the control value, in per cent. Take `O=C(O)CCc1nc(-c2ccccc2)c(-c2ccccc2)o1`: the survival in [1] was 5.67 (inactive). The insulin secretion stimulation in assay [2] is 1.3% (inactive). The viability decrease in [3] is -61.8% (inactive). The tube area decrease in assay [4] was -17.6% (inactive). The GLP1 secretion stimulation in [5] was 2.2% (inactive). Also, the inhibition of viability in [6] was 9.15% (inactive). The viability decrease (inhibition) in assay [7] was 8.7% (inactive); in assay [8], -5.7% (inactive). Further, the inhibition in assay [9] is -3.27% (inactive). Besides, the mean signal in assay [10] is 247 (inactive). Also, in assay [11], the red/green cell ratio (normalised) is 1.03 (inactive). Moreover, the normalised cell number in [11] (setting [18]) came to 1.14; in assay [11] (setting [19]), 1.18. In addition, the z-score in [12] (MELAS cybrid survival, CellTiter-Glo 48 h, stronger effect = higher value) was -0.226 (inactive) and -0.656 (inactive); in assay [12] (Rieske KO mouse fibroblast survival, CellTiter-Glo 72 h) it was -0.145 and -0.466; in assay [15] it was 0.9 (inactive) and 1.19 (inactive). Moreover, in assay [13], the remaining NAD is 10 nM (inactive). In addition, in assay [14], the luciferase signal was 44 AU (inactive).

For `C[C@@H](C1=C(CCN(C)C)Cc2ccccc21)c1ccccn1`, the nuclear beta-catenin stimulation in [16] (at 10 µM) is -0.2% (inactive); in assay [16] (stimulation, at 2 µM), 8.1%. Moreover, the viability decrease in assay [3] was 37.5% (inactive). Also, the inhibition of viability in [6] was -11.9% (inactive). Further, the values for the viability decrease (inhibition) in assay [7] and in assay [8] were 63.6% (active) and -48.2% (inactive), respectively. The results for the fold change in assay [17] (setting [20]) and in [17] (setting [21]) were 0.916 (inactive) and 0.633, respectively. The cell count in assay [17] (setting [22]) was 7800; in assay [17] (setting [23]), 8520. Moreover, the z-score in [15] was -0.445 (inactive).

Consider `CC12CCC(CC1)C(C)(C)O2`, for which the nuclear beta-catenin stimulation in assay [16] (at 10 µM) was 1.8% (inactive); in assay [16] (stimulation, at 2 µM) it was 17.2%. The viability decrease in assay [3] was 4.1% (inactive). Further, the inhibition of viability in assay [6] is 7.2% (inactive). Besides, the values for the viability decrease (inhibition) in [7] and in assay [8] were 5% (inactive) and 4.4% (inactive), respectively. For the same compound, the inhibition in assay [9] was -15.6% (inactive). Further, the red/green cell ratio (normalised) in [11] is 0.83 (inactive). The figures for the normalised cell number in assay [11] (setting [18]) and in assay [11] (setting [19]) were 1.13 and 0.94, respectively. Moreover, in [13], the remaining NAD was 10 nM (inactive).

In the case of `CN1C(=O)CC[C@H]1c1cccnc1`, the survival in assay [1] was 19.8 (inactive). Further, the nuclear beta-catenin stimulation in [16] (at 10 µM) was -1.4% (inactive); in assay [16] (stimulation, at 2 µM) it was 5.5%. Further, the viability decrease in assay [3] was 22.7% (inactive). Further, in assay [6], the inhibition of viability was 12.8% (inactive). The viability decrease (inhibition) in [7] was -3% (inactive); in assay [8], 14.2% (inactive). The inhibition in [9] was 7.9% (inactive). In addition, the mean signal in assay [10] was 242 (inactive). The red/green cell ratio (normalised) in [11] was 1.08 (inactive). Also, the normalised cell number worked out at 1.13 in assay [11] (setting [18]) and 1.23 in [11] (setting [19]). Also, the fold change is 1 (inactive) and 0.929 (inactive) and 0.864 (inactive) in assay [17] (setting [20]); 1.81 and 1.06 and 0.497 in [17] (setting [21]). The cell count is 10100 and 7880 and 10300 in assay [17] (setting [22]); 10100 and 8480 and 11900 in assay [17] (setting [23]). In addition, the remaining NAD in assay [13] is 22 nM (inactive). The luciferase signal in assay [14] is 64 AU (inactive). Also, in assay [15], the z-score is 0.48 (inactive).

`COc1ccccc1N1CCN(CCCCNC(=O)c2ccc(-c3ccc(C(C)=O)cc3)cc2)CC1`: the nuclear beta-catenin stimulation is 9.8% (inactive) in assay [16] (at 10 µM) and 9.2% in [16] (stimulation, at 2 µM). The viability decrease in [3] is 55.6% (active). Further, in [6], the inhibition of viability is 51.4% (active). In addition, the values for the viability decrease (inhibition) in assay [7] and in [8] were 69.7% (active) and 13.8% (inactive), respectively. Moreover, the fold change was 0.929 (inactive) in [17] (setting [20]) and 0.93 in [17] (setting [21]). For the same compound, the cell count in assay [17] (setting [22]) is 8920; in assay [17] (setting [23]), 9600. Also, the z-score in assay [15] was -0.635 (inactive).

On to `C[C@@H](c1ncncc1F)C(O)(Cn1cncn1)c1ccc(F)cc1F` (some centres not stated), for which the insulin secretion stimulation in assay [2] is 3.8% (inactive). Further, the viability decrease in assay [3] was -3.3% (inactive). Moreover, the tube area decrease in assay [4] is -5.2% (inactive). For the same compound, in assay [5], the GLP1 secretion stimulation is -0.7% (inactive). Moreover, the inhibition of viability in [6] was 11.9% (inactive). Moreover, the values for the viability decrease (inhibition) in assay [7] and in assay [8] were 4.6% (inactive) and -4.3% (inactive), respectively.
